Measured values: PubChem BioAssay (NCI)
This is part of a sample that, as a whole, favours compounds with a hit. Of some 79,000 tested, about 15% had one in any assay. Rule as the data show it: active = growth inhibition above about 70%; inactive = the rest.

Columns and labels:
[1] = NCI Yeast Anticancer Drug Screen. Data for the rad50 strain (AID 155);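 also: 0% = growth of vehicle-only cultures of the same strain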; settings: S. cerevisiae rad50 strain growth inhibition; at 50.0 µM; hits give high values
Method in brief: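 Growth of the mutant yeast was measured after compound exposure and referenced to vehicle-treated cultures.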

[2] = NCI Yeast Anticancer Drug Screen. Data for the mec2-1 strain (AID 157); settings: S. cerevisiae mec2-1 strain, at 50.0 µM, hits give high values
Method in brief: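 Using mec2-1 yeast: add compound, measure growth, express inhibition versus vehicle-treated cultures.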

[3] = NCI Yeast Anticancer Drug Screen. Data for the sgs1 mgt1 strain (AID 161);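 also: 0% = growth of cultures given vehicle only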; settings: S. cerevisiae sgs1 mgt1 strain, at 50.0 µM, hits give high values
Method in brief: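 Percent growth inhibition was derived by comparing compound-exposed mutant yeast with vehicle-exposed cultures. The strain carries alterations in DNA damage repair.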

[4] = NCI Yeast Anticancer Drug Screen. Data for the cln2 rad14 strain (AID 165);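 also: 0% = growth equal to vehicle treated cultures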; settings: S. cerevisiae cln2 rad14 strain, at 50.0 µM, hits give high values
Method in brief: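 Yeast strain cln2 rad14, bearing defects in cell cycle control and DNA repair, serves as the test system; values reflect growth inhibition compared with vehicle.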

[5] = NCI Yeast Anticancer Drug Screen. Data for the bub3 strain (AID 167); settings: S. cerevisiae bub3 mutant strain, at 50.0 µM, hits give high values
Method in brief: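 Whole-cell yeast assay. The mutant strain was incubated with compounds, and growth inhibition was determined by comparison with vehicle-treated cells.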

[6] = NCI Yeast Anticancer Drug Screen. Data for the mlh1 rad18 strain (AID 175); settings: S. cerevisiae mlh1 rad18 strain growth inhibition; at 50.0 µM; hits give high values
Method in brief: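 Steps: expose repair-defective yeast to compound; measure growth; express inhibition against vehicle-treated controls.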

Measured: growth inhibition

Cc1ccsc1C(=O)C(CC(=O)c1cccs1)c1ccsc1 (centres undefined)
inactive: [1] -5.45% | [2] -8.45% | [3] -0.9% | [4] 17.3% | [5] 25.4% | [6] 16.4%

CC#Cc1c(O)c2c(c(O)c1C#CC)C(=O)c1ccccc1C2=O
inactive: [1] -1.3% | [2] -30% | [3] -25.4% | [4] -8.95% | [5] -3% | [6] -29.8%

O=C(Nc1cc(Cl)ccc1Cl)Oc1ccc(Cl)cc1C(=O)c1ccccc1
inactive: [1] -45% | [2] -10.4% | [3] -37.8% | [4] -16.8% | [5] -35.4% | [6] -56.9%

NC(=O)COc1ccc(Br)cc1Br
inactive: [1] -0.1% | [2] -3.15% | [3] -12.7% | [4] 13.6% | [5] -6.3% | [6] 11.8%

CCCCCCCCCCCCCCCCCC
inactive: [1] -9.7% | [2] -6.9% | [3] -16.2% | [4] 6.7% | [5] 0.25% | [6] -2.15%

CC(Cc1ccccc1)c1ccccc1 (centres undefined)
inactive: [1] 15.9% | [2] 16.2% | [3] 10.7% | [4] 3.35% | [5] -0.05% | [6] 2.1%

COc1ccc(OC)c(C(O)P(=O)(c2ccccc2)c2ccccc2)c1 (centres undefined)
inactive: [1] 12.5% | [2] 1.65% | [3] 31.4% | [4] 12.2% | [5] 27.1% | [6] 27.2%

Cc1ncc([N+](=O)[O-])n1CCNC(=O)CCCCn1ccnc1[N+](=O)[O-]
inactive: [1] 5% | [2] -3.75% | [3] -8.6% | [4] 15.1% | [5] 7.15% | [6] -45%

Cn1c(=O)c2c(nc(N/N=C/c3ccccc3C(=O)O)n2C)n(C)c1=O
inactive: [1] -14.2% | [2] -3.15% | [3] -7.9% | [4] 12.3% | [5] -66.5% | [6] -15.3%

C#CCN(C)C(C)=O
inactive: [1] 25.3% | [2] -3.3% | [3] 5.1% | [4] 10.8% | [5] 6.45% | [6] 13.6%

COc1cccc2c1CCC1=CC(=O)CCC12C (centres undefined)
inactive: [1] 22.1% | [2] 5.5% | [3] 17.9% | [4] 28.8% | [5] 16.9% | [6] -0.65%

CCN(CC)CCC(=O)N1CCc2c([nH]c3ccccc23)C1c1cccnc1 (centres undefined)
inactive: [1] -26.9% | [2] -18.9% | [3] -3.95% | [4] -6.7% | [5] -0.1% | [6] -28.2%

CCC(CC)(C1CCC(=O)CC1)C1CCC(=O)CC1
inactive: [1] 45.9% | [2] -3.55% | [3] -1.05% | [4] -9.2% | [5] 37.1% | [6] 13.6%

CCCCCCCCCCCCCCCCCCCOc1ccc(OCCCCCCCCCCCC)cc1
inactive: [1] 35% | [2] -7.15% | [3] 25.9% | [4] -40.1% | [5] -1.35% | [6] -15.9%

COC(=O)c1ccc(C(=O)OC)nc1
inactive: [1] -7.45% | [2] -2.1% | [3] -0.2% | [4] -36.6% | [5] -25.6% | [6] -3.55%

COc1cc(Cc2nccc3cc(OC)c(OC)cc23)c(N=NN(C)C)cc1OC
inactive: [1] -14.2% | [2] -7.6% | [3] -4.9% | [4] 5.45% | [5] -10.4% | [6] 8.35%

CC1CC(=O)c2cc3oc(=O)n(C)c3cc21 (centres undefined)
inactive: [1] -3.4% | [2] -4.15% | [3] -6.2% | [4] -20.5% | [5] 19.2% | [6] -0.45%

Clc1cc2nn(C3CCCCO3)nc2cc1Cl (centres undefined)
inactive: [1] 0.65% | [2] -12.8% | [3] -18.4% | [4] -15.9% | [5] 16.9% | [6] -44.8%

CC(COc1cc(Cl)c(Cl)cc1Cl)OC(=O)COc1ccc(Cl)cc1Cl (centres undefined)
inactive: [1] 8.75% | [2] 8.85% | [3] 7.7% | [4] 28.5% | [5] 2.9% | [6] 7%

N#CC1=C(c2ccccc2)NNC(c2ccc(Cl)cc2)CC1=O (centres undefined)
inactive: [1] -18.1% | [2] -1.45% | [3] 2.4% | [4] 6.8% | [5] -22.6% | [6] 36.5%

COc1ccc(CC[N+]2=Cc3cc(OC)c(OC)cc3CC2)cc1OC
inactive: [1] -0.9% | [2] -2.8% | [3] 12.6% | [4] 13.3% | [5] 2.7% | [6] 15.5%

CC1=CC(=O)N2C(OC[C@@H]2c2ccccc2)O1 (some centres undefined)
inactive: [1] 3.5% | [2] -11.8% | [3] -12.9% | [4] 9.95% | [5] -18.9% | [6] -21.4%

Cc1cc2nnc(-c3cccc([N+](=O)[O-])c3)n2c2nnnn12
inactive: [1] 25% | [2] 31.1% | [3] 21.6% | [4] 66.7% | [5] 37.8% | [6] 36.7%

CN1CCN(C2CCCc3ccccc3C2O)CC1 (centres undefined)
inactive: [1] -0.75% | [2] 13.6% | [3] -15.7% | [4] -25.1% | [5] 1.3% | [6] 0.2%
